Results: PubChem BioAssay
Activity calls are given as the source filed them.

Assays:
[1] = tested on: Plasmodium falciparum Sir2 (PF13_0152, Sir2A); experiment: Plasmodium falciparum Sir2A binding compounds – biochemical, small-molecule microarray, 635 nm fluorescence, primary screen (AID 1098); conditions: fluorescence 635 nm, higher = more signal;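 also: score merges spot fluorescence intensity with its signal-to-noise ratio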
[2] = probe aDKK1 binding to arrayed compounds – biochemical, biotinylated probe, 635/667 nm fluorescence, primary screen (AID 1099); conditions: small-molecule microarray, higher = more signal;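 also: score merges 667nm spot fluorescence with signal to noise across triplicate slides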
[3] = probe aCHRDL2 binding to arrayed compounds – biochemical, biotinylated probe, 635/667 nm fluorescence, primary screen (AID 1100); conditions: small-molecule microarray, higher = more signal
[4] = change in splice reporter luminescence, either direction, cell-based, HEK293, spliceosome inhibition project, primary screen (AID 1101); conditions: HEK293 splicing luciferase reporter, 24 h, higher = more signal, called active from +8 up or from −8 down;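 also: HEK293 cells carrying a splicing-competent luciferase reporter gene; test concentration not given here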
[5] = molecular target: Fibroblast growth factor 10 (Homo sapiens) (UniProt O15520); experiment: compounds binding fibroblast growth factor 10 – biochemical, small-molecule microarray, 635 nm fluorescence, primary screen (AID 1102); conditions: FGF10 binding, fluorescence 635 nm, higher = more signal
[6] = tested on: glycogen synthase kinase-3 (GSK3A per assay name; protocol says GSK3B); experiment: compounds binding glycogen synthase kinase-3 – biochemical, small-molecule microarray, 635 nm fluorescence, GSK3A, primary screen (AID 1103); conditions: fluorescence 635 nm, higher = more signal; also: the record names both GSK3A and GSK3B
[7] = molecular target: Epidermal growth factor receptor (Homo sapiens) (UniProt P00533); experiment: compounds binding epidermal growth factor receptor – biochemical, small-molecule microarray, 635 nm fluorescence, primary screen (AID 1104); conditions: EGFR binding, higher = more signal;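 also: score merges 667 nm emission intensity with spot signal to noise over triplicate slides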
[8] = molecular target: Follistatin-related protein 3 (Homo sapiens) (UniProt O95633); experiment: compounds binding follistatin-related protein 3 – biochemical, small-molecule microarray, 635 nm fluorescence, primary screen (AID 1105); conditions: FSTL3 binding, higher = more signal;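 also: score merges emission near 667 nm and signal to noise per printed spot across three slides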
[9] = molecular target: Dickkopf-related protein 1 (Homo sapiens) (UniProt O94907); experiment: small molecules binding DKK1 protein – biochemical, small-molecule microarray, 635 nm fluorescence scan, primary screen (AID 1106); conditions: higher = more signal;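 also: score merges emission near 667 nm with signal to noise over three replicate slides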
[10] = tested on: Inhibin beta A chain (activin A); experiment: small molecules binding activin A – biochemical, small-molecule microarray, 635 nm fluorescence scan, primary screen (AID 1107); conditions: INHBA, higher = more signal;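 also: mouse activin A protein probed at 4.33 µg/mL on printed slides; score merges bound-protein fluorescence near 667 nm with spot signal-to-noise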
[11] = tested on: Human papillomavirus type 1a protein E7 (residues 44-93); experiment: small molecules binding HPV E7 44-93 – biochemical, small-molecule microarray, residues 44-93, 635 nm fluorescence, primary screen (AID 1108); conditions: fluorescence 635 nm, higher = more signal;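 also: E7 fragment applied at 1 µg/mL in TBST for 1 h at 4 C; score combines spot fluorescence with its signal to noise ratio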
[12] = hepatitis C replication reporter changes, two-sided – Huh7 cells, luciferase reporter, HCV replication inhibitor project, primary screen (AID 1109); conditions: Huh7 HCV replicon luciferase reporter, 48 h; higher = more signal;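 also: huh7 hepatoma cells harbouring a luciferase neomycin HCV replicon reporter; luciferase luminescence as measure of HCV replicon replication; test concentration not given here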
[13] = molecular target: Left-right determination factor 2 (Homo sapiens) (UniProt O00292); experiment: small molecules binding LEFTY2 protein – biochemical, small-molecule microarray, 635 nm fluorescence scan, primary screen (AID 1110); conditions: higher = more signal
[14] = molecular target: Calmodulin-1 (Homo sapiens) (UniProt P0DP23); experiment: small molecules binding calmodulin-1 with EGTA – biochemical, small-molecule microarray, Cy5-labelled CALM1, profiling panel (AID 1111); conditions: Cy5-CALM1 binding fluorescence, higher = more signal;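 also: labelled calmodulin applied in Tris saline Tween buffer holding calcium plus EGTA and DTT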
[15] = molecular target: Calmodulin-1 (Homo sapiens) (UniProt P0DP23); experiment: small molecules binding Ca-loaded calmodulin-1 – biochemical, small-molecule microarray, Cy5-labelled CALM1, plus calcium, artefact control for SMM control-protein annotation, profiling panel (AID 1112); conditions: Cy5-CALM1 binding fluorescence, higher = more signal;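 also: score merges spot fluorescence with signal to noise from triplicate slides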
[16] = probe aWnt5a binding to arrayed compounds – biochemical, biotinylated probe, 635/667 nm fluorescence, primary screen (AID 1113); conditions: small-molecule microarray, higher = more signal;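 also: score merges 667 nm fluorescence intensity with signal-to-noise per printed feature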
[17] = probe aShh binding to arrayed compounds – biochemical, biotinylated probe, 635/667 nm fluorescence, primary screen (AID 1114); conditions: small-molecule microarray, higher = more signal;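 also: probe is biotin-labelled aShh protein from a stem cell growth factor screen; measures binding of labelled protein to compounds printed on the slide; score merges feature fluorescence at 667 nm with signal-to-noise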
[18] = probe aNog binding to arrayed compounds – biochemical, biotinylated probe, 635/667 nm fluorescence, primary screen (AID 1115); conditions: small-molecule microarray, higher = more signal;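 also: probe is biotinylated aNog protein used at 0.15 µg/mL for 1 h at 4 C; z-score combines 667 nm fluorescence of each spot with its signal to noise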
[19] = molecular target: Torsin-1A-interacting protein 1 (Homo sapiens) (UniProt Q5JTV8); experiment: compound microarray binding of lysate hLAP1 – cell lysate, small-molecule microarray, COS7 lysate, 635/667 nm fluorescence, primary screen (AID 1116); conditions: 635 nm fluorescence, higher = more signal
[20] = molecular target: Alpha-bungarotoxin (Bungarus multicinctus) (UniProt P60615); experiment: compounds binding labelled alpha-BTX control protein – biochemical, small-molecule microarray, Alexa647 label, 635/667 nm fluorescence, artefact control for SMM control protein annotation, profiling panel (AID 1117); conditions: alpha-BTX-A647 binding fluorescence, higher = more signal
Chain of Alpha-bungarotoxin (Bungarus multicinctus) (P60615 whole entry, looked up): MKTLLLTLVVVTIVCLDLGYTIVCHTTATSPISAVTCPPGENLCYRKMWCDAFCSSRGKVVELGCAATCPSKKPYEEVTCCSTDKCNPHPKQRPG

Chain of Torsin-1A-interacting protein 1 (Homo sapiens) (Q5JTV8 whole entry, looked up): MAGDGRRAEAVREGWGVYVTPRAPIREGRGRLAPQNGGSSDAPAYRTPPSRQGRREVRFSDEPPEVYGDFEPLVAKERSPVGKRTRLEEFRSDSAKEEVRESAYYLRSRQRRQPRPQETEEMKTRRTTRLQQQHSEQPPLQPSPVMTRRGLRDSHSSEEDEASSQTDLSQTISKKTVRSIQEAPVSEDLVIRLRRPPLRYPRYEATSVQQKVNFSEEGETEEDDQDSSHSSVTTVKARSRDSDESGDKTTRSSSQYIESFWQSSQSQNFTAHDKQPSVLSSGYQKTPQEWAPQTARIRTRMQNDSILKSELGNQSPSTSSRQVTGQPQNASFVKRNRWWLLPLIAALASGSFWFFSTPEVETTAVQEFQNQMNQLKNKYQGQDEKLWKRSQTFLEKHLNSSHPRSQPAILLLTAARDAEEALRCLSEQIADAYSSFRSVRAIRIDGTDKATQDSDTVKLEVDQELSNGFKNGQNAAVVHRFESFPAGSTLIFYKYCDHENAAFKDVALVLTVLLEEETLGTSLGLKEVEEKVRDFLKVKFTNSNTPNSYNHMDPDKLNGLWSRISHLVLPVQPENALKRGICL
Chain of Dickkopf-related protein 1 (Homo sapiens) (O94907 whole entry, looked up): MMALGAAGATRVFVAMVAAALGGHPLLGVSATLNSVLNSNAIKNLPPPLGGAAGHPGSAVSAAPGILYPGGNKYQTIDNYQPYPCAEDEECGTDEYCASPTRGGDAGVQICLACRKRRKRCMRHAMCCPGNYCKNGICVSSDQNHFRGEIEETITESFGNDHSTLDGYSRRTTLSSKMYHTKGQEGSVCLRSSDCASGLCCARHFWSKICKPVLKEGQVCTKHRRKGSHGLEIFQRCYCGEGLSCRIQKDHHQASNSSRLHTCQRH
Chain of Follistatin-related protein 3 (Homo sapiens) (O95633 whole entry, looked up): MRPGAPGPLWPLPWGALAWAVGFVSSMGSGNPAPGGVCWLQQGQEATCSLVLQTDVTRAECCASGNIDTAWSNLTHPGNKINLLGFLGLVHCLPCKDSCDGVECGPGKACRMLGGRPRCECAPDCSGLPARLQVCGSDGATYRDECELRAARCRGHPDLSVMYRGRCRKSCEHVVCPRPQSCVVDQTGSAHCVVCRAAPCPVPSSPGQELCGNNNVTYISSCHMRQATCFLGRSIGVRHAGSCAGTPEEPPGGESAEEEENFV
Chain of Epidermal growth factor receptor (Homo sapiens) (P00533 whole entry, looked up): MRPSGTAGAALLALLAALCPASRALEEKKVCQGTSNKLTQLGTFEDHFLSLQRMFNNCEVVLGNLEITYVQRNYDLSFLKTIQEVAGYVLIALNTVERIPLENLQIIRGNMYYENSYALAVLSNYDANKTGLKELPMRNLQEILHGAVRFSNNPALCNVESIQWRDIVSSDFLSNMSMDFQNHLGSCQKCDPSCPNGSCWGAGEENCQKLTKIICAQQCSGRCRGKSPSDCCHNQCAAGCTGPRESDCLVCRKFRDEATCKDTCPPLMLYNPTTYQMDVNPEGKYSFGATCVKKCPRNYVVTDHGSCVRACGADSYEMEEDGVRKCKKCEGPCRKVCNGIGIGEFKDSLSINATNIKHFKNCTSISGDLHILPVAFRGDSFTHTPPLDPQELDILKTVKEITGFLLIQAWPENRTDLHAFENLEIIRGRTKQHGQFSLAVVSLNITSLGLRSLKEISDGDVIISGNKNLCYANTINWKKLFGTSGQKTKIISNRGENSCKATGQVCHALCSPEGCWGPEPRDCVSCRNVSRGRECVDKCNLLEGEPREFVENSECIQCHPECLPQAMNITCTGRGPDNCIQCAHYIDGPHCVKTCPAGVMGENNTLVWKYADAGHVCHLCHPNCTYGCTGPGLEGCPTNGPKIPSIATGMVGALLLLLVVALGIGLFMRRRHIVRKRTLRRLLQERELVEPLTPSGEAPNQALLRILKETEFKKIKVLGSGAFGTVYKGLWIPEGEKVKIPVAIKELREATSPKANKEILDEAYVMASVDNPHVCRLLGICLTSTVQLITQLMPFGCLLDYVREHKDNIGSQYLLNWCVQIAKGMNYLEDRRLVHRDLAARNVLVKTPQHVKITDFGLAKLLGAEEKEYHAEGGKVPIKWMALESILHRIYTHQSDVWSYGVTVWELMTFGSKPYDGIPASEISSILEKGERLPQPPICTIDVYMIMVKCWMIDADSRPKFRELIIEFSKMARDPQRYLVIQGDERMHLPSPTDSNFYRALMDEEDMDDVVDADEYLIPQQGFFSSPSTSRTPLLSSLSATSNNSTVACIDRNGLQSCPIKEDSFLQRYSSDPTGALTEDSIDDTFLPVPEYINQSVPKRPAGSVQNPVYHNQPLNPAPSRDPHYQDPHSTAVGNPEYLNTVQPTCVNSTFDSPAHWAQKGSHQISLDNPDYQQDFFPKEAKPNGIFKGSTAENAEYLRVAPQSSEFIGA
Chain of Fibroblast growth factor 10 (Homo sapiens) (O15520 whole entry, looked up): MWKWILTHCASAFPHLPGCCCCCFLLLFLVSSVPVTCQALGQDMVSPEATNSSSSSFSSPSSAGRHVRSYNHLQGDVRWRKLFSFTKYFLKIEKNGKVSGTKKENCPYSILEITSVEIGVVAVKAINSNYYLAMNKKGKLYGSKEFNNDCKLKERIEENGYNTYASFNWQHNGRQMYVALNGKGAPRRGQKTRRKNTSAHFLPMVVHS
Chain of Left-right determination factor 2 (Homo sapiens) (O00292 whole entry, looked up): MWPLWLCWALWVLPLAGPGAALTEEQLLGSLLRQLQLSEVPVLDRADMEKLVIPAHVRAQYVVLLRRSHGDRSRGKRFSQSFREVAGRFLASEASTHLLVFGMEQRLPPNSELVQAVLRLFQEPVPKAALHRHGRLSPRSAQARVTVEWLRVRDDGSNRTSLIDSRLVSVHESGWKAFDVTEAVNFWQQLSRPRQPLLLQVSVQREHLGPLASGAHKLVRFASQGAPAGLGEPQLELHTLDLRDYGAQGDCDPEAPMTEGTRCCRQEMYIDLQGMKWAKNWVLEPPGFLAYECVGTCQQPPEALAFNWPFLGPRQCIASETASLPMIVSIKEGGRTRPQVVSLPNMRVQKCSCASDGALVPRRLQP

| Compound | composite z-score [1] | composite z-score [2] | composite z-score [3] | z-score [4] | composite z-score [5] | composite z-score [6] | composite z-score [7] | composite z-score [8] | composite z-score [9] | composite z-score [10] | composite z-score [11] | z-score [12] | composite z-score [13] | composite z-score [14] | composite z-score [15] | composite z-score [16] | composite z-score [17] | composite z-score [18] | composite z-score [19] | composite z-score [20] |
| --- | --- | --- | --- | --- | --- | --- | --- | --- | --- | --- | --- | --- | --- | --- | --- | --- | --- | --- | --- | --- |
| C=CCNC(=O)[C@@H]1[C@H]2C(=O)O[C@H](c3ccccc3)[C@H](c3ccccc3)N2[C@H](c2ccc(OCCO)cc2)[C@@]12C(=O)Nc1ccccc12 | 1.06 | 0.454 | -0.0808 | -0.0935 (inactive) | 0.772 | 0.839 | 0.254 | 0.774 | 0.228 | 0.344 | 1.39 | -1.72 | 0.302 | 0.705 | -0.495 | -0.0179 | 0.0469 | -0.543 | 1.55 | 1.05 |
| NC(=O)NCC#Cc1ccc2c(c1)[C@]1(C(=O)N2)[C@H](C(=O)NC[C@H](O)c2ccccc2)[C@H]2C(=O)O[C@H](c3ccccc3)[C@H](c3ccccc3)N2[C@@H]1c1ccc(O)cc1 | 1.23 | 0.0166 | -0.249 | 0.37 (inactive) | 0.893 | 0.664 | 0.575 | 0.553 | 0.314 | 1.72 | 1.38 | -0.257 | 0.691 | 2 | 0.916 | 0.551 | 0.456 | 0.921 | 1.45 | 2.19 |
| COCCOC(=O)N1C(=O)[C@@]2(c3ccccc31)[C@H](C(=O)NC[C@H](O)c1ccccc1)[C@H]1C(=O)O[C@H](c3ccccc3)[C@H](c3ccccc3)N1[C@@H]2c1ccc(OCCO)cc1 | 1.38 | 0.0185 | -0.131 | -1.81 (inactive) | 1.08 | 1.27 | 1.13 | 1.51 | 1.01 | 0.955 | 1.11 | -1.33 | 0.965 | 0.932 | -0.373 | -0.0263 | 0.0723 | -0.466 | 1.13 | 0.247 |
| COc1ccc([Si](C)(C)[C@@H]2[C@@H](CC(=O)N3CCC[C@H]3CO)O[C@]3(C(=O)N(C)c4c(Br)cc(C)cc43)[C@H]2C)cc1 | 0.717 | 0.0781 | 0.0013 | -0.778 (inactive) | 0.801 | 0.889 | 0.35 | 1.42 | 1.1 | 0.809 | 1.28 | -2.05 | 0.396 | 0.207 | 0.0431 | 0.0219 | -0.0035 | -0.229 | 0.948 | 0.338 |
| C=CCC(OC(C)=O)[C@@H]1[C@@H](N(Cc2ccc(-c3cccc(C(F)(F)F)c3)o2)C(=O)c2ccc(C)cc2)c2cc(OCCCO)ccc2N1C(=O)c1ccc(-c2ccccc2)cc1 (stereo not given in full) | 0.44 | -0.0544 | 0.0823 | -0.714 (inactive) | 0.0825 | -1 | -0.0697 | 0.473 | -0.0581 | 1.23 | -0.734 | -0.094 | -0.0524 | -0.201 | -0.147 | -0.124 | -0.16 | -0.363 | -0.178 | -0.286 |
| COc1ccc(C(O)C2C=CC3C(=O)N(C)C(=O)C3N2Nc2ccccc2)cc1OCc1ccccc1 (stereo not given) | 1.1 | 0.679 | 0.85 | 0.89 (inactive) | 0.868 | 0.841 | 0.165 | 0.814 | -0.0523 | 0.152 | 1.43 | -0.685 | 0.195 | 1.52 | 0.519 | -0.0529 | -0.221 | 0.289 | 1.25 | 1.79 |
